Reference: the supplement of paper PMC11732987, “Enantioselective OTUD7B fragment discovery through chemoproteomics screening and high-throughput optimisation” (Communications Chemistry, 2025)

Columns and labels:
Test in all cases: log2 ratio of Biotin-Ahx-Ub-VS probe labelling (fragment/DMSO); higher = less target engagement (more negative = stronger competition), active = hit call of the paper (q ≤ 0.05, log2 ratio ≤ -1)
Settings in all cases: compound concentration: 200 uM; treatment time: 3 h
USP34 = USP34 (UniProt Q70CQ2)
USP34, sequence (Q70CQ2 whole entry, the tested form may be a part): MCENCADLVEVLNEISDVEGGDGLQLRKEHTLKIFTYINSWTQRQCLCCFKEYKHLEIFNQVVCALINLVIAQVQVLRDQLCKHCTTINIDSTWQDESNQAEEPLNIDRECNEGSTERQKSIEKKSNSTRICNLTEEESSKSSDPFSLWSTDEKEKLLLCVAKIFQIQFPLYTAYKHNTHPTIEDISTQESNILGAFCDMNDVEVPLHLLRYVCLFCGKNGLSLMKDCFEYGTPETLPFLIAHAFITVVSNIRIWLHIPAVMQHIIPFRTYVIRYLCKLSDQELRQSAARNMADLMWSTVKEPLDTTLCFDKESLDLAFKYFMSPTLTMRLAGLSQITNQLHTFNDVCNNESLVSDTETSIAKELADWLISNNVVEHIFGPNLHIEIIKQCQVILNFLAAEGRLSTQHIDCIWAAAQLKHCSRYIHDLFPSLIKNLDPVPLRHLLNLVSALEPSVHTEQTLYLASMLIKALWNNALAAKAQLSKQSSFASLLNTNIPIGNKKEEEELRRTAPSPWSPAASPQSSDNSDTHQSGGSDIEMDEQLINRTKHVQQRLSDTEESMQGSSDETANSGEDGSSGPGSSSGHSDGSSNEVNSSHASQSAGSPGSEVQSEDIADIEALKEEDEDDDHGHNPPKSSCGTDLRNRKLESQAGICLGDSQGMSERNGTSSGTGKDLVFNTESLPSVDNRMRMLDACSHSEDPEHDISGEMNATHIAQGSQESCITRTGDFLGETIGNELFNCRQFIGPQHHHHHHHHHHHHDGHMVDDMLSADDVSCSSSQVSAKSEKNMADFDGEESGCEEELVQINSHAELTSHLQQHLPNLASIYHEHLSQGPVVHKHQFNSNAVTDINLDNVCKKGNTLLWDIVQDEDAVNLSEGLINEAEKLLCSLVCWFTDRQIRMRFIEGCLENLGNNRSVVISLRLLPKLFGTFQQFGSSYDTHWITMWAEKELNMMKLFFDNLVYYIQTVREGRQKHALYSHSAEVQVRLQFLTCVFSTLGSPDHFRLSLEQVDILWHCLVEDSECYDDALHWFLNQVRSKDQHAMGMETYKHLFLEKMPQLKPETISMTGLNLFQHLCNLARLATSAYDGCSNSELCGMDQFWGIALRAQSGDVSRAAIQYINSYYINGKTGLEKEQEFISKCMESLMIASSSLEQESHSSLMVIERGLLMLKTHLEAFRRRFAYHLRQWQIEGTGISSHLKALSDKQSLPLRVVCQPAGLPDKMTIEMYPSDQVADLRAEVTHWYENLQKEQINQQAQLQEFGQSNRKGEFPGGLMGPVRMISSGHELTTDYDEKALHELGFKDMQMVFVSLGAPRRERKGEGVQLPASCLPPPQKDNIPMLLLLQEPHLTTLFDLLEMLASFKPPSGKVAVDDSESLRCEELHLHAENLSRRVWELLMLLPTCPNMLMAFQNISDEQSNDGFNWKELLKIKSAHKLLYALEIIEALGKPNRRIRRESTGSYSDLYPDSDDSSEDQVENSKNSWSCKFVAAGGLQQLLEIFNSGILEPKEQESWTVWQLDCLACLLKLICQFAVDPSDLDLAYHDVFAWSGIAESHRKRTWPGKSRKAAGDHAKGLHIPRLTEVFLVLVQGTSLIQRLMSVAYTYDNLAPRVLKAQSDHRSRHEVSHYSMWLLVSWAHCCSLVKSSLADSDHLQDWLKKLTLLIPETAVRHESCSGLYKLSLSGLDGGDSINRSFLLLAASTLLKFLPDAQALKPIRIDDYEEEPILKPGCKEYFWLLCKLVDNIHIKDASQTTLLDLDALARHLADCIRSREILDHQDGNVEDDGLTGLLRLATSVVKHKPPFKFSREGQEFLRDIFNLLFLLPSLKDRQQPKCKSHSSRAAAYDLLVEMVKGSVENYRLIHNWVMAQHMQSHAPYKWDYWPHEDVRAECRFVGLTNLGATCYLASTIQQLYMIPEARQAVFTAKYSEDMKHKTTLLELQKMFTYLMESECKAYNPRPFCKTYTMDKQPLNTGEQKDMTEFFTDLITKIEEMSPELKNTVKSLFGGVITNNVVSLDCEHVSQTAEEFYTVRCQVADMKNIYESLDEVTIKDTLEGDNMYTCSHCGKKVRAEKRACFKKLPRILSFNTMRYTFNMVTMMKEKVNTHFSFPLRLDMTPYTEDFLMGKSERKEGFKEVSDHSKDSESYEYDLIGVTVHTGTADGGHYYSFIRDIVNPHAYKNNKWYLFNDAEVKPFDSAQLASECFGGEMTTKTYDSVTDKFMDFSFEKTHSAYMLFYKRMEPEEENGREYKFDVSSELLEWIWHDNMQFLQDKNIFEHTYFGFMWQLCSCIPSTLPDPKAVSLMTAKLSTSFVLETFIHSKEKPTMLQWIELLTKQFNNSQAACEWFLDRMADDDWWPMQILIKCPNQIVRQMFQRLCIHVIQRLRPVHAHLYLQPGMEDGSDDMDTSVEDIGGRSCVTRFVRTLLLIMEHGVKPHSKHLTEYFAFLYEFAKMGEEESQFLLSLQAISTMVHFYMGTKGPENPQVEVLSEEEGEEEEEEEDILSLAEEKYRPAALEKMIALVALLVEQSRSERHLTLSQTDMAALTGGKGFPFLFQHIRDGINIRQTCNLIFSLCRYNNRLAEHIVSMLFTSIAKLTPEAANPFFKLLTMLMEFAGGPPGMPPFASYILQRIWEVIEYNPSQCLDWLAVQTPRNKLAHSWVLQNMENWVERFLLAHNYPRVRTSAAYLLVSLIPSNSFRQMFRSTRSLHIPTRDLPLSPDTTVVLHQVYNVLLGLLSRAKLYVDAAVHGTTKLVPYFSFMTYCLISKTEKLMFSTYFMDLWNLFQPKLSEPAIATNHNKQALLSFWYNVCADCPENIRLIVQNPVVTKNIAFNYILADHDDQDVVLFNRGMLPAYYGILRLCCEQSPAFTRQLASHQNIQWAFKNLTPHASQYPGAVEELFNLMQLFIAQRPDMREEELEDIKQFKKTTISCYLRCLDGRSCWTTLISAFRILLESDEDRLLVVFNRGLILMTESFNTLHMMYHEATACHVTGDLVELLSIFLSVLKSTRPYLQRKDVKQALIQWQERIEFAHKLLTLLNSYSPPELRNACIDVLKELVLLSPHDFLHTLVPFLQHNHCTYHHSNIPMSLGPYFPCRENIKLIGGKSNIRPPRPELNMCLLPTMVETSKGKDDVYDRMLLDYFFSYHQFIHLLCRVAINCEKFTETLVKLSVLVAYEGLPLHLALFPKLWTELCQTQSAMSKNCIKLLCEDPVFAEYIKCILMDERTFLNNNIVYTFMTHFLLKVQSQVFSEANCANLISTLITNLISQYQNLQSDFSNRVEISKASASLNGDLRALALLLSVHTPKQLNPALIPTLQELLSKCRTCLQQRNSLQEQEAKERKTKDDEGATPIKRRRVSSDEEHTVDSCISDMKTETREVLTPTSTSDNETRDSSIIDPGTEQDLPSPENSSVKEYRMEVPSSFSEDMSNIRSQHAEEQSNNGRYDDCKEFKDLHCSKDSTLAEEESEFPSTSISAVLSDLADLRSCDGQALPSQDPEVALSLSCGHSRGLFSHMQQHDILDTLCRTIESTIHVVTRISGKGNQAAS
Outline: (§1)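 The table lists average log2 ratios of fragment over vehicle, from an unpaired t-test on global-median-normalised Spectronaut label-free quantities. Proteins with ≥2 unique peptides were used. Samples were HEK293T lysate (495 µg) treated in triplicate with fragment at 200 µM or vehicle for 3 h, then with Biotin-Ahx-Ub-VS (0.5 µM final) for 1 h, with labelled DUBs NeutrAvidin-enriched and run by diaPASEF LC-MS/MS.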

USP36 = target: T1, USP36 (UniProt Q9P275)
T1 sequence (whole entry): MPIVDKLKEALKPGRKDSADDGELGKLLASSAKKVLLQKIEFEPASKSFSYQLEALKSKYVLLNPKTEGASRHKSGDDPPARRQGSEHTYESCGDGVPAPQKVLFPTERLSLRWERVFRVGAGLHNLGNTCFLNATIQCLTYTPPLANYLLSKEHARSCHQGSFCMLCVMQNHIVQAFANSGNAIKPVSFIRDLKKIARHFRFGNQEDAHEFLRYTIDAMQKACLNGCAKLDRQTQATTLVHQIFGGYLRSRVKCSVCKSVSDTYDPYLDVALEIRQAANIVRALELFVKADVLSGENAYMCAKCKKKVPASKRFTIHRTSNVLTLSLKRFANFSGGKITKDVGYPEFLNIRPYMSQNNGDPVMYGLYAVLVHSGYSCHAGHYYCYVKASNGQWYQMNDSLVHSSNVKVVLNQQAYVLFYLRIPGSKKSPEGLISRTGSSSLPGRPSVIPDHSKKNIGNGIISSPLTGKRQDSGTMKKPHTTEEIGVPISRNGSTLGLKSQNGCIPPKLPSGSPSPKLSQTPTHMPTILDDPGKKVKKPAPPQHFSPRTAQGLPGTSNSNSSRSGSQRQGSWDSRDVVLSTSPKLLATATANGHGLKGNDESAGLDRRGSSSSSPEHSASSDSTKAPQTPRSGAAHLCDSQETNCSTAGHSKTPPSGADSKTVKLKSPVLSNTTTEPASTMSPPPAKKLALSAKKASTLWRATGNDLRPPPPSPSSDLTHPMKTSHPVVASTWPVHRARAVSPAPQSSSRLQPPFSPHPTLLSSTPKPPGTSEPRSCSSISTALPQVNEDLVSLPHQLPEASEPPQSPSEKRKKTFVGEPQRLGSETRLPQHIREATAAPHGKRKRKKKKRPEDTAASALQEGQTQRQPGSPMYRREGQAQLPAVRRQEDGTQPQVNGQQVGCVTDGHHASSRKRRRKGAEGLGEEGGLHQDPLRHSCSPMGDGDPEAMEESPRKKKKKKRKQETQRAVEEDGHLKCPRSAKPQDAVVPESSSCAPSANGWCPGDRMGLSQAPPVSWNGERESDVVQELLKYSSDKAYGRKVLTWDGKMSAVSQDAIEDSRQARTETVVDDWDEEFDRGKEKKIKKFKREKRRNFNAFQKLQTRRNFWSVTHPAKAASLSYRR
Outline: as §1

USP38 = target: T2, USP38 (UniProt Q8NB14)
T2 sequence (whole entry): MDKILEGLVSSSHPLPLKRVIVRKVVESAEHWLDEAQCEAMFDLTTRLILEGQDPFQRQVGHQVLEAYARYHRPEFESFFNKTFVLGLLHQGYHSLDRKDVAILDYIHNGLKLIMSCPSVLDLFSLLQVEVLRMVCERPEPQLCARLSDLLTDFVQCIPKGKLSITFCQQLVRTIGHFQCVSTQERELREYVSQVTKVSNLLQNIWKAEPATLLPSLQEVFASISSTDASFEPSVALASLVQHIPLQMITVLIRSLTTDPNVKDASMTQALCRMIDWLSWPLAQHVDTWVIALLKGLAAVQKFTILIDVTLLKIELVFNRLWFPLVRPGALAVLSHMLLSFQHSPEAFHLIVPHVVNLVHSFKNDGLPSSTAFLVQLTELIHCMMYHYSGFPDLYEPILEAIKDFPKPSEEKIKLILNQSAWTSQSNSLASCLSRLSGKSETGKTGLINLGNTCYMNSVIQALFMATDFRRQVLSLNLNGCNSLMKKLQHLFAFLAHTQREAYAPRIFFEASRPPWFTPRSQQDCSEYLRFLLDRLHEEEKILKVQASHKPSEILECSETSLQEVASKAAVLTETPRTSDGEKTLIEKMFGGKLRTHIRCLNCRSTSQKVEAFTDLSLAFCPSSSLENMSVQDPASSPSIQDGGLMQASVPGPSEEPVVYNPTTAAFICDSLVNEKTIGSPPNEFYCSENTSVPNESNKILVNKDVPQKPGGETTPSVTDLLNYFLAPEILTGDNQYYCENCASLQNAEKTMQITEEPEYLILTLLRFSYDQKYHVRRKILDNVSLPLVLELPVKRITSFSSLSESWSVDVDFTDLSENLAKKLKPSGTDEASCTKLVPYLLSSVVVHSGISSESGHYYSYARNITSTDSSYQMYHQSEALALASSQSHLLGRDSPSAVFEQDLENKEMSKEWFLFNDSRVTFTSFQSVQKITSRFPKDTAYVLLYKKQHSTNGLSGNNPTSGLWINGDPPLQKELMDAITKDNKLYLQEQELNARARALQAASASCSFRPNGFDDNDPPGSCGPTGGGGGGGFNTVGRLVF
Outline: as §1

USP39 = target: T3, USP39 (UniProt Q53GS9)
T3 sequence (whole entry): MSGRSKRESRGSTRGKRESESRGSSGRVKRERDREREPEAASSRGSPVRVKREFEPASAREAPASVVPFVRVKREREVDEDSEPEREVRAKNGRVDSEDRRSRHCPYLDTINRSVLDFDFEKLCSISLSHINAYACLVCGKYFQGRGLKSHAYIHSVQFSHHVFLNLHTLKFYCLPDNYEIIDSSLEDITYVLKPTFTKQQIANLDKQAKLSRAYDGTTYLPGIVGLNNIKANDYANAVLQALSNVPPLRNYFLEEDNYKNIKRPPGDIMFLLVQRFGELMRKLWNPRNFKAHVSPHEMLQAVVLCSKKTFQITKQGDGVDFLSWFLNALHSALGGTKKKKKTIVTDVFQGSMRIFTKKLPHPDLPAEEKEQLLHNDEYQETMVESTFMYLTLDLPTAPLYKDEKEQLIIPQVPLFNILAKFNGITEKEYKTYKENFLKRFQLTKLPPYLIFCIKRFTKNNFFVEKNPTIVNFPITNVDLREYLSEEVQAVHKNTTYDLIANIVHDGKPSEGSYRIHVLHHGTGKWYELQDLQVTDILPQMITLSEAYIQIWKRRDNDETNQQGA
Outline: as §1

USP4 = target: T4, USP4 (UniProt Q13107)
T4 sequence (whole entry): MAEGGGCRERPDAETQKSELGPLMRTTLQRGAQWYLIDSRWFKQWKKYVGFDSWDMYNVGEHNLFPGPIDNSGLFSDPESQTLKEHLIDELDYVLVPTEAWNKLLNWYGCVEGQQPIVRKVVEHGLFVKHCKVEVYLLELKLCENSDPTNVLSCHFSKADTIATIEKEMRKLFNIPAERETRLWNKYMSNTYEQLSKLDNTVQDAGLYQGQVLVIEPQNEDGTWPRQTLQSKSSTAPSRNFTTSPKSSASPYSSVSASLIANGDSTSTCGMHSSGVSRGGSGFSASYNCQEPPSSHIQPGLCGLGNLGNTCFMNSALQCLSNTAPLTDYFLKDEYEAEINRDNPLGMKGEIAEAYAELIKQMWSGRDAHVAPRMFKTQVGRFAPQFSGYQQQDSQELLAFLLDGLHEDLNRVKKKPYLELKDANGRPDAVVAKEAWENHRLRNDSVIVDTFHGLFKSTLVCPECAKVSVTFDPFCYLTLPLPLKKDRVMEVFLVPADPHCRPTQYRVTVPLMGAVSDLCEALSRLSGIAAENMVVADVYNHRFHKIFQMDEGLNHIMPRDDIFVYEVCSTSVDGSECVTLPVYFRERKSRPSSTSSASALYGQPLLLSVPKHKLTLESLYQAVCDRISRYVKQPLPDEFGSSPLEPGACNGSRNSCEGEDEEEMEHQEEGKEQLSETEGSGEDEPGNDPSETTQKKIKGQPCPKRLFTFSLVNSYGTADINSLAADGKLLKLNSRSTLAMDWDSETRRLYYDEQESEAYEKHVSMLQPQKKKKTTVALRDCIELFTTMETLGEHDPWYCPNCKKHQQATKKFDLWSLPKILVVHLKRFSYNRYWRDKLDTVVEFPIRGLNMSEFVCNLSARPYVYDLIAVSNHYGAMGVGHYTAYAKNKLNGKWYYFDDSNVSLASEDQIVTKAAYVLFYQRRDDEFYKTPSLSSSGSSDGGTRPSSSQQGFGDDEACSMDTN
Outline: as §1

Measured: log2 ratio of Biotin-Ahx-Ub-VS probe labelling

CN(CCC(O)c1ccc(Br)cc1)C(=O)CCl (stereo not given)
inactive: USP34 -0.261 | USP36 -0.0809 | USP38 -0.17 | USP39 -0.00535 | USP4 -0.206
